# Bioassay records: PubChem, several laboratories
# This is a sample that favours compounds with a hit; in the whole collection about 3.6% have one here.
# NadD inh: inhibitors of S. aureus NadD, primary screen, biochemical, colorimetric, uHTS; Nicotinate-nucleotide adenylyltransferase NadD (Staphylococcus aureus N315); 360,000 tested, 0.78% active; purified NadD enzyme, colorimetric absorbance read-out; inhibition, % at 20 µM; in the data active means inhibition above about 26%
# FAS-TE inh: FAS thioesterase domain inhibitors, primary screen, biochemical, fluorescence intensity, uHTS; Fatty acid synthase (Homo sapiens), P49327; recombinant FAS-TE, OMFH fluorogenic substrate, fluorescence endpoint; inhibition, % at 15 µM; 360,000 tested, 0.67% active; AID 602261, 2012;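 active means compounds whose normalised, plate-corrected inhibition of enzyme fluorescence in the single-dose primary screen is 50% or more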
# CRFBP-R2 block: antagonists of CRF-BP/CRF-R2 complex, primary screen, cell-based, HEK293, calcium dye fluorescence, uHTS; inhibition, % at 11.8 µM; 350,000 tested, 0.59% active; CRF-induced calcium fluorescence;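 active means inhibition of the ligand-induced calcium signal above about 50% at the single tested concentration, limit read from the data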
# CendR NRP1 mod: modulators of CendR peptide binding to NRP-1, primary screen, biochemical, fluorescence polarization, uHTS; Neuropilin-1 (Homo sapiens), O14786; FAM-RPARPAR peptide binding to NRP-1; inhibition, % at 25 µM; 360,000 tested, 0.85% active; AID 602438, 2012;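 active means inhibition or corrected inhibition above about 18%, plus a signal ratio from 0.5 to 1.5, limit read from the data, passing the limit was not always enough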
# Target sequence (O14786 whole entry, looked up): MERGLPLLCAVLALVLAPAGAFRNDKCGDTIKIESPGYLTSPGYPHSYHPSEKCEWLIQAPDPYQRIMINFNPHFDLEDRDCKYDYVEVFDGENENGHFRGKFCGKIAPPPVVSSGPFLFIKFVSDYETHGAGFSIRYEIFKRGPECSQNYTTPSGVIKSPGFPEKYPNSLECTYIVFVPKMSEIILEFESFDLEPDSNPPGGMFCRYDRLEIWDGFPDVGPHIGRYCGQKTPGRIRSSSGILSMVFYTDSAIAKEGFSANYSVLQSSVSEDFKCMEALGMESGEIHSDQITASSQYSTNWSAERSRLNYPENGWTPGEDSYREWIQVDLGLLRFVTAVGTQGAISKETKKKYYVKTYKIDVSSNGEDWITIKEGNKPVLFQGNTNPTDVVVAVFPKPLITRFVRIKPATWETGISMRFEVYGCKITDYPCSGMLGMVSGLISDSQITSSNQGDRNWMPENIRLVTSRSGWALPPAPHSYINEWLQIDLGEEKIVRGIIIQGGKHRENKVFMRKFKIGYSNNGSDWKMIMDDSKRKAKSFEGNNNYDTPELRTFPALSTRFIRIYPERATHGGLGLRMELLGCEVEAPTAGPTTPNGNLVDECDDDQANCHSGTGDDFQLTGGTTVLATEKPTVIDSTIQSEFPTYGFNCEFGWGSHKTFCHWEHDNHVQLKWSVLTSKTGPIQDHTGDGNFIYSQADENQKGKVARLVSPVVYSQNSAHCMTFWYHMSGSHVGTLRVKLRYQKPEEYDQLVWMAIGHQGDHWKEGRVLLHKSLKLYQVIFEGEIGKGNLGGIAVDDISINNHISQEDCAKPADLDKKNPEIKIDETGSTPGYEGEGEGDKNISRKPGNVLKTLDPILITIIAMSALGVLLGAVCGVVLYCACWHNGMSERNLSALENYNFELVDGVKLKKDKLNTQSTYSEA
# Myeloid diff MLP: induction of myeloid progenitor differentiation, primary screen, cell-based, flow cytometry, MLPCN library; ER-HoxA9 myeloid progenitors, lysozyme-GFP differentiation; calls only at 10 µM; 360,000 tested, 1% active; AID 624256, 2012;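 active means normalized GFP-positive differentiation at or above the plate's own cutoff, the solvent-only control mean plus 3 SD; inconclusive means no clear call, values can overlap the other calls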;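 further: cells exposed to compound for four days before flow analysis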
# Myeloid diff: inducers of myeloid progenitor differentiation, confirmation, cell-based, GFP/Mac1 flow cytometry, cherry pick 01; calls only; shares compounds with Myeloid diff MLP; 2,300 tested, 2% active; AID 651706, 2012; ER-HoxA9 myeloid progenitors, GFP/Mac1 double-positive flow;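 active means share of green or green-and-red cells above 9 and 9% in run 1 or 4 and 3% in run 2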
# GFP autofluor: counter-screen for myeloid differentiation promoters: compound fluorescence; ER-HoxA9 myeloid progenitors, no estrogen, GFP autofluorescence flow cytometry; vehicle wells 0%, positive control 100%; fluorescence response, % (no concentration beside the values); 2,300 tested, 7.4% active; shares compounds with Myeloid diff MLP; AID 651707;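 active means over 5% cells positive for green fluorescent reporter, or over 2% positive for both it and APC stain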
# A number is an active result; – = inactive; ? = inconclusive; · = no result shown; + = active, no number.
SMILES,NadD inh,FAS-TE inh,CRFBP-R2 block,CendR NRP1 mod,Myeloid diff MLP,Myeloid diff,GFP autofluor
COc1cc(C2C3=C(CC(C)(C)CC3=O)Nc3ccccc3N2C(C)=O)cc(OC)c1OC (stereo not given),–,–,–,–,–,–,–
O=C(Nc1cccc(C(F)(F)F)c1)c1csc([C@@H]2O[C@H](CO)[C@@H](O)[C@H]2O)n1,–,–,·,–,–,·,·
Clc1cccc(OCc2nc(-c3ccncc3)n[nH]2)c1,–,–,–,–,–,–,–
CCCCCCCC(=O)NNC(=O)c1ccc(F)cc1,–,–,–,–,–,–,–
O=C(Nc1nc(-c2ccc(Cl)cc2)cs1)C1=COCCO1,–,–,–,–,–,–,–
Cc1ccc(C(=O)N/N=C/c2ccc(-c3ccccc3[N+](=O)[O-])o2)cn1,–,–,–,–,–,·,·
COc1ccc(OCC(=O)NCCCN2CCOCC2)cc1,–,–,–,–,–,·,·
Cc1nn(Cc2ccc(Cl)cc2Cl)c(C)c1NC(=O)CCl,–,–,–,–,–,·,·
Cn1c(=O)oc2cc(S(=O)(=O)N3CCCC(C(=O)NCc4cccs4)C3)ccc21 (stereo not given),–,–,–,–,–,–,–
O=C(Nc1cccc2ncccc12)c1ccc([N+](=O)[O-])o1,–,–,–,–,+,–,–
CCN(Cc1nc2cc(Cl)ccc2c(=O)[nH]1)C(=O)c1cc2c(s1)CCCCC2,–,–,–,–,–,–,–
CCOc1ccc(-c2cc(C(=O)OC)nc3c2c(=O)n(C)c(=O)n3C)cc1,–,–,–,–,–,·,·
Cn1c(=O)c2c(nc(NCc3ccco3)n2C/C=C/c2ccccc2)n(C)c1=O,–,–,–,–,–,–,–
CC(C(=O)Nc1cc(Cl)cc(Cl)c1)N1CCCC1 (stereo not given),–,–,–,–,–,·,·
CCCCNC(=O)c1onc(CSc2ccc(F)cc2)c1C(=O)O,–,–,–,–,+,–,–
CC(=O)c1ccccc1NC(=O)COC(=O)c1cc(C)oc1C,–,–,–,–,–,·,·
CC(C)C1N(C(=O)CN2CCCCC2)CCN1S(=O)(=O)c1ccccc1 (stereo not given),–,–,–,–,–,·,·
CCN(CC)c1ccc(N2C(=O)/C(=C/c3cccnc3)SC2=S)cc1,–,–,–,–,–,·,·
COc1ccc(Br)cc1CNC(=O)Cc1c(C(=O)O)[nH]c2ccc(Cl)cc12,–,–,–,–,–,·,·
COCCOC(=O)c1c(C)oc2ccc(NS(=O)(=O)c3cccs3)cc12,–,–,–,–,·,·,·
CCOc1cc(CNc2ccc(Br)cc2)cc(Br)c1OCC(=O)NC(C)(C)C,–,–,–,–,·,–,–
CCOc1ccccc1CSc1nc2ccccc2[nH]1,–,–,–,–,–,–,–
CCN(CC)CCNC(=O)c1ccc(NC(=O)c2cccc(S(=O)(=O)N3CCc4ccccc43)c2)cc1,–,–,–,–,–,·,·
Cc1oc(-c2ccccc2)nc1C(=O)OCC(=O)NCc1ccc(Cl)cc1,–,–,–,–,–,·,·
CCCC#Cc1ccc2c(c1)O[C@H](CN(C)C(=O)CC1CC1)[C@H](C)CN([C@@H](C)CO)S2(=O)=O,–,–,–,–,–,·,·
SMILES,NadD inh,FAS-TE inh,CRFBP-R2 block,CendR NRP1 mod,Myeloid diff MLP,Myeloid diff,GFP autofluor
CCOc1cc(/C=C2\N=C(C)OC2=O)cc(Br)c1OCCc1ccccc1,–,–,–,–,–,·,·
CCOc1ccccc1NC(=O)CCC(=O)Nc1ccccc1OCC,–,–,–,–,–,·,·
O=C(NCc1ccccc1)C(C(=O)c1ccc(F)cc1)n1ccccc1=O (stereo not given),–,–,–,–,–,–,–
Cc1ccc(S(=O)(=O)N2CCCCC2)cc1NC(=O)c1cncc(Br)c1,–,–,–,–,–,·,·
COc1ccc(OC)c2sc(N(CCN(C)C)C(=O)c3ccc4ccccc4c3)nc12,–,–,–,–,–,·,·
Nc1nc2ccccc2cc1C(=O)NCCCCc1ccccc1,–,–,·,–,–,–,–
CNc1ccc(-c2cccc(C#N)c2)cn1,–,–,·,–,–,·,·
CC1=CC2(C)C(C3C(C)=CC2(C)C(=O)C3(C)O)C(C)(O)C1=O (stereo not given),–,–,–,–,–,·,·
COC(=O)C(C)(C)c1cccnc1C#N,–,–,–,–,–,–,–
N#Cc1c(N)nc(SCc2ccccn2)c(C#N)c1-c1cccs1,–,–,–,–,–,–,–
CCCCCC(=O)N1C[C@@H](n2cc(C3CC3)nn2)[C@H](O)C[C@@H]1c1ccc(OC)cc1,–,–,–,–,–,·,·
Cc1cc2nc(/C(C#N)=C\c3ccc(-c4ccccc4C(=O)O)o3)[nH]c2cc1C,–,–,–,–,–,–,–
CC(=O)O[C@]1(C(C)=O)CC[C@H]2[C@@H]3C=C(Cl)C4=CC(=O)CC[C@]4(C)[C@H]3CC[C@@]21C,–,–,–,–,–,–,–
O=C(NCc1cccnc1)NC1(C(F)(F)F)Oc2ccccc2O1,–,–,–,–,+,–,–
CCc1ccc2[nH]c(C)c(CN3CCCCCC3)c(=O)c2c1,–,–,–,–,–,·,·
Cc1ccc(S(=O)(=O)NCCC(=O)Nc2ccc3c(c2)OCO3)cc1,–,–,–,–,–,–,–
CCOc1ccccc1NC(=O)CCNS(=O)(=O)c1ccccc1,–,–,–,–,+,–,–
O=c1c2ccccc2c(/C=N/NS(=O)(=O)c2ccccc2)c(O)n1-c1ccccn1,–,–,–,–,–,–,–
COc1ccccc1C(=O)NNC1=C(C(=O)C(F)(F)F)CCC1,–,–,–,–,+,–,–
COc1ccc(S(=O)(=O)N2CCOC23CCN(S(=O)(=O)c2ccc(Cl)cc2)CC3)cc1,–,–,–,–,–,·,·
COc1ccc(C2=NOC(Cn3nc(-c4ccccc4)cc3C(=O)NCc3cccs3)C2)cc1 (stereo not given),–,–,–,–,–,–,–
CCOc1ccc(CN(C)CC(=O)Nc2cccc3ccccc23)cc1OC,–,–,–,–,–,–,–
Oc1ccc(/C=N/NC(=S)Nc2cccnc2)cc1,–,–,–,23.2,–,–,–
Cc1ccc(-c2noc(CCC(=O)NC3CCN(Cc4ccccc4)CC3)n2)cc1,–,–,–,–,–,·,·
COc1ccc2cc(CN(CC3CCCO3)S(=O)(=O)c3ccccc3)c(=O)[nH]c2c1 (stereo not given),–,–,–,–,+,–,–
CCOC(=O)N1CC=C2C(C#N)=C(N)C(C#N)(C#N)[C@H](c3cccs3)C2C1 (stereo not given in full),–,–,–,–,–,·,·
